Rows were chosen to be rich in hits. Some 19% of all compounds tested hit in one or more screens of this group.
TDP1 cell CPT – qHTS for Inhibitors of human tyrosyl-DNA phosphodiesterase 1 (TDP1): qHTS in cells in presence of CPT; chicken DT40 Tdp1-/-;hTDP1 cells + 20 nM CPT, ATP luminescence, 48 h; Potency, µM (highest dose often 46.2 µM), without a hit: top-dose activity change, negative = growth inhibition, hits mostly inhibitors; 12% of 420,000 active; note: potency is the fitted concentration of half-maximal effect; nearly all actives have a fitted effect of over 55% in size
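Chicken DT40 Tdp1-/- cells complemented with human TDP1, 400 cells/well, exposed to compounds plus 20 nM camptothecin for at least 48 h at 37 C; viability read as ATP content by CellTiter-Glo luminescence.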
HT1080NT lethal – qHTS for induction of synthetic lethality in tumor cells producing 2HG: qHTS for the HT-1080-NT fibrosarcoma cell line | HT-1080-NT fibrosarcoma viability, CellTiter-Glo ATP luminescence, 48 h | Potency, µM (titrated, usually from 46.1 µM), without a hit: at the highest dose activity, negative = less viability, actives largely listed as cytotoxic | 1.6% of 360,000 active | AID 686970, 2013;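 note: NT is the 2HG producing partner of a matched IDH1 knockdown line; potency is the fitted concentration of half-maximal effect; 0% = DMSO-treated cells and -100% = media-only wells without cells; nearly all actives have a fitted effect of over 55% in size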
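Read-out is CellTiter-Glo luminescence after 10 minutes at room temperature, following 48 hours' compound treatment of HT-1080-NT cells (750 cells/well, RPMI, 5% FBS, 37 degrees C).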
HT1080 IDH1KD tx – qHTS for induction of synthetic lethality in tumor cells producing 2HG: qHTS for the HT-1080-IDH1KD cell line | HT-1080 IDH1 knockdown viability, ATP luminescence, 48 h | Potency, µM (titrated, usually from 46.1 µM), for the others: at the highest dose activity, negative = toxicity, actives largely listed as cytotoxic | 2% of 360,000 active | AID 686971, 2013;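 note: potency is the fitted concentration of half-maximal effect; 0% = DMSO wells and -100% = cell-free medium wells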
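Viability of IDH1-knockdown HT-1080 fibrosarcoma cells was assessed by CellTiter-Glo after 48 h at 37 °C with titrated compound; concentration-effect curves were classified by fit quality and response size.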
TDP1 cell noCPT – qHTS for Inhibitors of human tyrosyl-DNA phosphodiesterase 1 (TDP1): qHTS in cells in absence of CPT. 15% of 420,000 active. DT40 Tdp1-/- hTDP1 cells, no CPT, ATP luminescence, 48 h. Potency, µM (series often up to 46.2 µM), without a hit: at the top dose activity change, negative = growth inhibition, usual class: inhibitors. AID 686978, 2013; note: potency is the fitted concentration of half-maximal effect; nearly all actives have a fitted effect of over 55% in size
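Growth kinetics read by CellTiter-Glo luminescence after ≥48 hr at 37 °C. Cells: DT40 Tdp1-/- stably carrying human TDP1, 400 per well, compound exposure in the absence of CPT (DMSO vehicle).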
IL1B secr inh – qHTS for Inhibitors of Inflammasome Signaling: IL-1-beta AlphaLISA Primary Screen; 4.7% of 360,000 active; THP-1 LPS/ATP IL-1B secretion, AlphaLISA, 16 h; hits give low values; activity change, % at 57.5 µM; AID 743279, 2014; in the data active = activity change below about -50%; inconclusive = mostly about -30% to -49%
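THP-1 cells pretreated 1 hr with compounds (up to 57.5 uM final), then stimulated with LPS (250 ng/mL final) plus ATP (1.25 mM final); secreted IL-1B measured by AlphaLISA after 16 hr, decreased signal indicating inhibition.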
Starred values were filed as active, the others as inactive; ? = inconclusive; · = no result given; [ ] = dose if it differs, or a comment. Unless noted, calls come from the whole dose curve; as a rule, active = well fitted curve in the direction sought with a large enough effect; inconclusive = small, poorly fitted or top-dose-only effect, or another doubt; inactive = no such curve, though single readings can be large; an effect the other way counts as inactive or inconclusive. Unless noted, % is set by controls: 0 for no effect and ±100 for the full control effect.

SMILES	TDP1 cell CPT	HT1080NT lethal	HT1080 IDH1KD tx	TDP1 cell noCPT	IL1B secr inh
CCOc1ccc(N2CC(C(=O)Nc3nnc(Cc4ccccc4)s3)CC2=O)cc1 (stereo not given)	-5%	-26%	-9%	-20%	48
CC1(C)C(=O)Nc2ccccc2N1C(=O)COC(=O)c1ccc(Cl)c(S(=O)(=O)NCc2ccccc2)c1	?	-5%	0%	?	-1
CCCCCCSc1ccc([C@H]2N[C@@](Cc3ccccc3)(C(=O)OC)[C@H]3C(=O)N(CC)C(=O)[C@@H]23)cc1	?	-12%	5%	18µM*	-23
Cn1nc(-c2ccccc2)cc1NC(=O)Nc1ccc(C(C)(C)C)cc1	?	-2%	-18%	?	-54*
CCN1C(=O)[C@H]2[C@@H](c3ccc(C)cc3)N[C@]3(CCCN(Cc4ccccc4)C3=O)[C@H]2C1=O	-16%	0%	12%	?	-1
Cn1c(NN)nc2c1c(=O)n(Cc1ccccc1)c(=O)n2C	3%	-5%	-3%	2%	?
Cc1ccc(-c2csc3ncnc(NS(=O)(=O)c4ccc(Cl)cc4)c23)cc1	-10%	-15%	-2%	-29%	10
COc1ccc(-c2cc(C(=O)N/N=C(\C)c3cccnc3)c3ccccc3n2)c(OC)c1	10µM*	-1%	4%	13µM*	-1
Clc1ccc(OCc2noc(-c3ccsc3)n2)c(Cl)c1	3%	?	13%	-25%	-6
COc1ccc(CCN(C)CC(=O)Nc2ccc(F)c(Cl)c2)cc1OC	-2%	-23%	-3%	?	-58*
CCc1cccc2c(C(=O)CSc3nnc(C4CC4)o3)c[nH]c12	?	2%[9.24 µM]	10%	-10%	-23
Cn1cccc1Cc1nnc(SCC(=O)NCc2ccc(F)cc2)n1-c1ccc(F)cc1	?	-2%	-5%	-25%	-20
CN(Cc1ccccc1)c1nc2c(c(=O)[nH]c(=O)n2C)n1CCOc1ccccc1	?	-20%	?	16µM*	-8
COc1ccc2cc3c(N)nn(C(=O)Cc4c[nH]c5ccccc45)c3nc2c1	10µM*	?	?	4.1µM*	-98*
CC(C)=CCCC(C)=CCN1C(=O)CN(C)C1=O	?	10%	6%	?	54
Cc1c(Cl)c(=O)n2c(=O)c(Cl)c(C)n12	2%	13%	5%	-15%	13
Cc1cccc(OCCSc2nc3ccccc3n2CC(=O)N2CCOCC2)c1	-12%	·	·	-12%	·
COc1cccc(NC(=O)CN(C)C(=O)c2cc(-c3ccc(C)o3)nc3ccccc23)c1	?	-23%	-14%	21µM*	-1
Cc1ccc2c(c1)N(C(=O)CCC(=O)N1CCC(C(N)=O)CC1)CC(C)O2 (stereo not given)	26µM*	0%	3%	5%	-5
CC(C)(C)n1ncc2c(=O)n(CC(=O)NCc3ccco3)cnc21	?	-11%	-25%	?	19
OCC1OC(n2cnc3c(NCCc4ccccc4)ncnc32)C(O)C1O (stereo not given)	6%	2.1µM*	?	-11%	-11
Cc1nnc(SCC(=O)NC(C)c2ccccc2)[nH]c1=O (stereo not given)	5%	25%	20%	2%	-3
C[C@@H](NCCCn1cnc2c(OCc3ccccc3)ncnc21)c1cccc2ccccc12	?	-29%	?	16µM*	-27

Screening results (PubChem BioAssay)
